# Values joined by “and” are separate entries in the source; they are usually repeats but may differ in a detail not shown here. Equal entries are not always repeated. Values without a mark were called inactive. Results filed as inconclusive are left out. Active and inactive are the calls of the source. Unless noted, the call rests on the fitted dose curve; in most records, active means well fitted curve in the direction sought with a large enough effect; inconclusive means small, poorly fitted or top-dose-only effect, or another doubt; inactive means no such curve, though single readings can be large; an effect the other way counts as inactive or inconclusive.
# Columns and labels:
# [1] = target: Cytochrome P450 1A2 (Homo sapiens) (UniProt P05177); test: p450-cyp1a2 (AID 410; calls by dose curve; further: potency means the concentration at half of the fitted maximal effect)
# In short: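 Luminescent readout of luciferin formed from Luciferin-ME by human CYP1A2; data normalized against complete inhibition by 57 uM furafylline. Enzyme 20nM, substrate 100uM at Km, 100mM KPO4 buffer, 60 min reaction at room temperature.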
# [2] = Stat Signaling Pathway (AID 446; active means well fitted curve in either direction with a large enough effect, not every such curve was filed as active;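 further: ME-180 cervical cancer cells given 40 pM IL-6 alongside compound; SIE-controlled beta-lactamase reporter measured as 460/530 nm FRET emission ratio; on the % scale 0 is the no-effect control and ±100 the full control effect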); conditions: ME-180 SIE beta-lactamase reporter, IL-6 stimulated, 5 h; at 38 µM (top of the series)
# In short: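 Screening format detects activators and inhibitors alike: ME-180 SIE-bla cells stimulated at 40 pM IL-6 for 5 hrs with compound, then dual-emission beta-lactamase read at 405 nm excitation.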
# [3] = target: Glucocorticoid receptor (Homo sapiens) (UniProt P04150); test: GR-EFC Redistribution (AID 451; calls by dose curve; further: potency means the concentration at half of the fitted maximal effect); conditions: CHO-K1 GR-EFC translocation, beta-gal luminescence, 2 h
# In short: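 Translocation of GR-ED fusion to nuclear EA restores b-gal, read by luminescence after 1 h room-temperature detection. Engineered CHO-K1 biosensor cells, 1,000/well, exposed 2 h at 37 C to titrations up to 46 uM final.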
# [4] = target: Mitogen-activated protein kinase 10 (Mus musculus) (UniProt Q61831); test: JNK3 AlphaScreen Assay (AID 530; active means well fitted curve in either direction with a large enough effect, not every such curve was filed as active;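 further: kinase came from lysate of stimulated human HepG2 cells; potency means the concentration at half of the fitted maximal effect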)
# In short: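 Compound titrations were preincubated 15 minutes at room temperature with substrate, antibody and pre-activated JNK3-containing HepG2 lysate. Reactions were started with 10 uM ATP and stopped with EDTA-containing bead buffer for AlphaScreen detection.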
# [5] = target: Guanine nucleotide-binding protein G(i) subunit alpha-1 (Homo sapiens) (UniProt P63096); test: qHTS Assay for Inhibitors of RGS12 GoLoco Motif Activity (Green Fluorophore) (AID 879);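 further: 0% = labeled peptide with Gαi1 and full inhibition = labeled peptide alone without protein; negative values mean loss of peptide binding seen as reduced polarization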
# In short: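 Fluorescence polarization assay: 50 nM Gαi1 with 10 nM FITC-labeled RGS12 GoLoco peptide in 10 mM Tris pH 7.5, 150 mM NaCl, 0.1 mM GDP, 0.05% NP40, 10 min at room temperature with compound.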
# [6] = target: Cytochrome P450 3A4 (Homo sapiens) (UniProt P08684); test: qHTS Assay for Inhibitors and Substrates of Cytochrome P450 3A4 (AID 884); further: potency means the concentration at half of the fitted maximal effect; nearly all actives have a fitted effect of over 50% in size
# In short: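 20 nM human CYP3A4 with 25 uM Luciferin-PPXE (at KM) in 200 mM KPO4, preincubated 10 min with compound; NADPH regeneration started a 60 min RT reaction. Luciferin detected by luminescence, normalized to 57 uM ketoconazole as full inhibition.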
# [7] = target: Cytochrome P450 3A4 (Homo sapiens) (UniProt P08684); test: qHTS Assay for Activators of Cytochrome P450 3A4 (AID 885); further: nearly all actives have a fitted effect of over 65% in size
# In short: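 Steps: enzyme/substrate mix dispensed; compound added, 10 min RT; NADPH regeneration solution added, 60 min RT; luciferin detection buffer stops reaction; 20 min later luminescence measured.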
# [8] = target: Cytochrome P450 2D6 (Homo sapiens) (UniProt P10635); test: qHTS Assay for Inhibitors and Substrates of Cytochrome P450 2D6 (AID 891); further: potency means the concentration at half of the fitted maximal effect; nearly all actives have a fitted effect of over 60% in size
# In short: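 Human CYP2D6 (5 nM) with 30 uM Luciferin-ME EGE (at Km) in 100 mM KPO4, compound preincubated 10 min, then NADPH regeneration system for 60 min at room temperature. Luciferin read by luminescence; normalized to 1.43 uM quinidine.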
# [9] = target: Cytochrome P450 2C19 (Homo sapiens) (UniProt P33261); test: qHTS Assay for Inhibitors and Substrates of Cytochrome P450 2C19 (AID 899); further: potency means the concentration at half of the fitted maximal effect; nearly all actives have a fitted effect of over 60% in size
# In short: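 5nM enzyme + 10uM Luciferin-H EGE (=KM), 50mM KPO4; cpd pin-transferred, 10 min 37C; NADPH regen, 60 min 37C; stopped w/ luciferin detection reagent, 20 min; luminescence. Normalized to 57uM ketoconazole (AC100).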
# [10] = target: Muscarinic acetylcholine receptor M1 (Rattus norvegicus) (UniProt P08482); test: qHTS Assay for Antagonists of Acetylcholine Muscarinic M1 Receptor: Measurement of IP-One Response (AID 944); further: nearly all actives have a fitted effect of over 75% in size
# In short: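 M1-CHO (rat), 2000 cells/well, overnight recovery; cpd 10 min; carbachol EC80 (200 nM), 30 min, HEPES buffer + 50 mM LiCl pH 7.4; IP-One HTRF, Ex 337, Em 620/665 nm.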
# [11] = target: Pyruvate kinase PKM (Homo sapiens) (UniProt P14618); test: qHTS Assay for Activators of Human Muscle Pyruvate Kinase (AID 954; active means well fitted curve in the direction sought with a large enough effect, not every such curve was filed as active;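 further: 0% = uninhibited enzyme and -100% = no enzyme or full thiadiazolimine inhibition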)
# In short: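 Reaction: 0.1 nM purified PKM2 with 0.5 mM phosphoenolpyruvate and 0.1 mM ADP, room temperature, 1 h. Readout: luciferase-based ATP luminescence after stop reagent. Activators judged against a 0.3 nM enzyme column.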
# [12] = target: Pyruvate kinase PKM (Homo sapiens) (UniProt P14618); test: qHTS Assay for Inhibitors of Human Muscle Pyruvate Kinase (AID 958); conditions: purified human PKM enzyme activity
# In short: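 Enzyme was run at intermediate activity so both inhibitors and activators could be detected. ATP formed from ADP and PEP by 0.1 nM human PKM2 during a 1 h room-temperature incubation was quantified by coupled luciferase luminescence.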
# [13] = target: Pyruvate kinase (Leishmania mexicana) (UniProt Q27686); test: qHTS Validation Assay for Activators of Leishmania Mexicana Pyruvate Kinase (AID 959)
# In short: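 Substrate mix (0.5 mM PEP, 0.1 mM ADP, 7 mM MgCl2, 50 mM KCl, pH 7.2 imidazole) received compound by pin tool, then 0.2 nM LmPYK E451W. After 1 h at room temperature, PKLight was added and luminescence measured.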
# [14] = target: Alpha-galactosidase A (Homo sapiens) (UniProt P06280); test: Counterscreen for Glucocerebrosidase Inhibitors: qHTS Assay for Human alpha-Galactosidase at pH 4.5 (AID 992); further: 0% is about no effect
# In short: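 Concentration-response curves (0.7 nM to 77 uM final) were modeled with the Hill equation to give AC50. Reactions: 2 nM enzyme, 80 uM fluorogenic alpha-galactoside, pH 4.5 citric acid buffer, 20 min, room temperature.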
# [15] = target: alpha-glucosidase (Oryza sativa, rice) (UniProt Q653V4); test: Counterscreen for Glucocerebrosidase Inhibitors: qHTS Assay for Rice alpha-Glucosidase at pH 5.0 (AID 997);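 further: 0% = full activity with enzyme and -100% = basal without enzyme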
# In short: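 Rice alpha-glucosidase (4 nM final) with 400 uM 4-methylumbelliferyl-alpha-D-glucopyranoside in citrate buffer pH 5.0, 20 min at room temperature, stopped at pH 10; fluorescence 365/440 nm, compounds 0.7 nM–77 uM, AC50 from Hill fits.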
# [16] = target: DNA repair nuclease/redox regulator APEX1 (Homo sapiens) (UniProt P27695); test: qHTS Validation Assay for Inhibitors of the Human Apurinic/apyrimidinic Endonuclease 1 (APE1) (AID 1705;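 further: TAMRA fluorescence gain over two minutes as APE1 cuts a quenched THF abasic duplex; on the % scale 0 is the no-effect control and ±100 the full control effect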)
# In short: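 Substrate: 50 nM final fluorophore/quencher THF-abasic duplex. Enzyme preincubated with compounds 15 min, RT. Progress derived from fluorescence difference, third minus first kinetic read.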
# [17] = qHTS for differential inhibitors of proliferation of Plasmodium falciparum line 7G8 (AID 1815);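 further: potency means the concentration at half of the fitted maximal effect; parasite growth measured after three days of incubation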
# [18] = qHTS for differential inhibitors of proliferation of Plasmodium falciparum line GB4 (AID 1816); conditions: Potency: Plasmodium falciparum GB4 proliferation inhibition;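 further: potency means the concentration at half of the fitted maximal effect; parasite growth measured after 72 h incubation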
# [19] = qHTS for differential inhibitors of proliferation of Plasmodium falciparum line 3D7 (AID 1876); further: potency means the concentration at half of the fitted maximal effect
# Sequence of Cytochrome P450 1A2 (Homo sapiens) (P05177 whole entry, looked up): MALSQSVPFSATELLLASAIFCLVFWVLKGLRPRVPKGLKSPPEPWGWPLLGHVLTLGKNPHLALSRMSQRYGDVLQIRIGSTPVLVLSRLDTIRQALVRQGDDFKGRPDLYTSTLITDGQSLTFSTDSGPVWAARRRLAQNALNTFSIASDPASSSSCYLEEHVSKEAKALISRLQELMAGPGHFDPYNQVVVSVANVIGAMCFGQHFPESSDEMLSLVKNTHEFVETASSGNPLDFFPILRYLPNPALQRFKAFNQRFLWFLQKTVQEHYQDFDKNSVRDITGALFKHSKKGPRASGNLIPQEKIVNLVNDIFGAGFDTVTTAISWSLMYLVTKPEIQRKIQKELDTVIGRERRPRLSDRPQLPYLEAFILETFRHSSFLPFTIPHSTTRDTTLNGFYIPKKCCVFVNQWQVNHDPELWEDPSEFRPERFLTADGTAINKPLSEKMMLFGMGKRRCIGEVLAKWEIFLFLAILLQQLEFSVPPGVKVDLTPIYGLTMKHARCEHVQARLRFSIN
# Sequence of Cytochrome P450 3A4 (Homo sapiens) (P08684 whole entry, looked up): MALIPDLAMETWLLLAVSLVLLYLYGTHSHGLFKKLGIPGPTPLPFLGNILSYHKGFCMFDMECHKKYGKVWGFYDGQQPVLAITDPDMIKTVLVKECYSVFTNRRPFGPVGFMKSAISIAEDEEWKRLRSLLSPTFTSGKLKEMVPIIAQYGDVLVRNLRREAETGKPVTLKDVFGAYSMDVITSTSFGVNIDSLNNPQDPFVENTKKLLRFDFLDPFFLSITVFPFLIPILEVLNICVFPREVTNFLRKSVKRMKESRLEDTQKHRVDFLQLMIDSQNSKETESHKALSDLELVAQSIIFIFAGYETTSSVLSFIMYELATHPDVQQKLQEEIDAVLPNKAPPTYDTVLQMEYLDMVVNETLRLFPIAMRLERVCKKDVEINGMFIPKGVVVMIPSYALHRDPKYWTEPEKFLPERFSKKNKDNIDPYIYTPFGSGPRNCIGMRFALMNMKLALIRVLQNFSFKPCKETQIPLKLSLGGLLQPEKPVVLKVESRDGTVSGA
# Sequence of Glucocorticoid receptor (Homo sapiens) (P04150 whole entry, looked up, the tested form may be a part): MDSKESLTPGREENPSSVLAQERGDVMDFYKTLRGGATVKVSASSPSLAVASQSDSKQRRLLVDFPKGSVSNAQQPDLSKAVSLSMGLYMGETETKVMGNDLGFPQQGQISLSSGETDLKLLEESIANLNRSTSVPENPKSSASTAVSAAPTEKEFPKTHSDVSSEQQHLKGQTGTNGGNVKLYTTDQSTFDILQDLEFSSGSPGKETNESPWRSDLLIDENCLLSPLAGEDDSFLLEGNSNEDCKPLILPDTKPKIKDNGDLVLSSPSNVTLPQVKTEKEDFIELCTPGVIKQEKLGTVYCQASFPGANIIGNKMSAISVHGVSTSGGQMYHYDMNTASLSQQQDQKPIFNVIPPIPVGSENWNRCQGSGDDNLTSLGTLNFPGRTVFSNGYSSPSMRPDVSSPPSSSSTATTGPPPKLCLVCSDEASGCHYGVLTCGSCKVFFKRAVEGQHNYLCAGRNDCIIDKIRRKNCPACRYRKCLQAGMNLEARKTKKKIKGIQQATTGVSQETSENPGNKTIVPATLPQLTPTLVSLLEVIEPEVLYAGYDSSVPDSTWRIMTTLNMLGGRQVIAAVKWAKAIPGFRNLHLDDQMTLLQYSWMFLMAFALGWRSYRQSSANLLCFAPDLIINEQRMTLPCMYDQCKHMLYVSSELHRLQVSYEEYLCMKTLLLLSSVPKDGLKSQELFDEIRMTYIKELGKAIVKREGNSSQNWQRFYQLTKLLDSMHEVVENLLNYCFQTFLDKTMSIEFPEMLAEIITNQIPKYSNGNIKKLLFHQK
# Sequence of Pyruvate kinase PKM (Homo sapiens) (P14618 whole entry, looked up): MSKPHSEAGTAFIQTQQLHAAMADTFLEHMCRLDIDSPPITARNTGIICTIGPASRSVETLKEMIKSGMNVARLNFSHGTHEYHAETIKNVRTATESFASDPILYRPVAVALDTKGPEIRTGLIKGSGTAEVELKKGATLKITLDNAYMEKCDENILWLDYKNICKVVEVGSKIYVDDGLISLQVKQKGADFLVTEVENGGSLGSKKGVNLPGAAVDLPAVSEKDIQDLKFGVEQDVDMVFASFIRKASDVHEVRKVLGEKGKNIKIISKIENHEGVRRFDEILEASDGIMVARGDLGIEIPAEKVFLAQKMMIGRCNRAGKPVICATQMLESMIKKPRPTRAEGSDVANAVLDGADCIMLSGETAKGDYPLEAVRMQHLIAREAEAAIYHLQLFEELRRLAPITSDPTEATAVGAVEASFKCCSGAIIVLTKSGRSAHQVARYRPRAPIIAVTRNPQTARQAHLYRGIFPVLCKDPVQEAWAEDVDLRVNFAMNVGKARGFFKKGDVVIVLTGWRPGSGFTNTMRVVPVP
# Sequence of Guanine nucleotide-binding protein G(i) subunit alpha-1 (Homo sapiens) (P63096 whole entry, looked up): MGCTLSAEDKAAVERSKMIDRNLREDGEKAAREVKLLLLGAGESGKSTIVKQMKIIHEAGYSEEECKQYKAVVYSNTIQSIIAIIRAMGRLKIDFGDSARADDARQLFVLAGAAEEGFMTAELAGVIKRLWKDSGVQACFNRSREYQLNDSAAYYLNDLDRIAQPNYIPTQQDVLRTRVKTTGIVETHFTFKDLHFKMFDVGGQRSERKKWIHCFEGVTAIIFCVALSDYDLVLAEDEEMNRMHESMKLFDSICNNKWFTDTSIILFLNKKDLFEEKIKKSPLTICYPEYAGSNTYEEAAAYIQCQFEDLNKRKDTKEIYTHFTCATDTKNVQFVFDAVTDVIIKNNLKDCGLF
# Sequence of Cytochrome P450 2D6 (Homo sapiens) (P10635 whole entry, looked up): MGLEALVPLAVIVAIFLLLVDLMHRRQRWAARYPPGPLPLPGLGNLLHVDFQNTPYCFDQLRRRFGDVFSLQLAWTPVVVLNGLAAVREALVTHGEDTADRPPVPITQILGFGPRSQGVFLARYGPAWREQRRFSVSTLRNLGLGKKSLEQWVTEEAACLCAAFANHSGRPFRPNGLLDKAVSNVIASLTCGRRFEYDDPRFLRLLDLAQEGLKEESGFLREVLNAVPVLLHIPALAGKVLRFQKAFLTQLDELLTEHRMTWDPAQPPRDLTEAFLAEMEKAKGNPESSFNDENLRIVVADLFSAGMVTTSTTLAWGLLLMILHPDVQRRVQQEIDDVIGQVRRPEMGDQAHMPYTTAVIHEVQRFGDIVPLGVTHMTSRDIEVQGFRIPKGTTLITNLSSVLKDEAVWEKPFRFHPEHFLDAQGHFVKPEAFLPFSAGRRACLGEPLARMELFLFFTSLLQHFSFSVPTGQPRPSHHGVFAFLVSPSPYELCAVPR
# Sequence of Cytochrome P450 2C19 (Homo sapiens) (P33261 whole entry, looked up): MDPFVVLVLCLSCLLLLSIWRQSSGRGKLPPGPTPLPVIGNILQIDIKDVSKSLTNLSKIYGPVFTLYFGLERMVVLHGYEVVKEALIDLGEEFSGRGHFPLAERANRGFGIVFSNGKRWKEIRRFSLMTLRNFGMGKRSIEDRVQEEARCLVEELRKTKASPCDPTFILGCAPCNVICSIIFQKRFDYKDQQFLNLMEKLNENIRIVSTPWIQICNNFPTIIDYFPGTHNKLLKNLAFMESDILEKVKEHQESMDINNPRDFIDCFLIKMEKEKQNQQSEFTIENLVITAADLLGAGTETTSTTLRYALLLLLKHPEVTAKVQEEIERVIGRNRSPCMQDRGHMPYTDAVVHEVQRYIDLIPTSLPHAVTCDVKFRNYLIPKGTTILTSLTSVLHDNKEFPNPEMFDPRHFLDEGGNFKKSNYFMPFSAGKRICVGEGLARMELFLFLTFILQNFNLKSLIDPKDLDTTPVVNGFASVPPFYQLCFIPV
# Sequence of Muscarinic acetylcholine receptor M1 (Rattus norvegicus) (P08482 whole entry, looked up): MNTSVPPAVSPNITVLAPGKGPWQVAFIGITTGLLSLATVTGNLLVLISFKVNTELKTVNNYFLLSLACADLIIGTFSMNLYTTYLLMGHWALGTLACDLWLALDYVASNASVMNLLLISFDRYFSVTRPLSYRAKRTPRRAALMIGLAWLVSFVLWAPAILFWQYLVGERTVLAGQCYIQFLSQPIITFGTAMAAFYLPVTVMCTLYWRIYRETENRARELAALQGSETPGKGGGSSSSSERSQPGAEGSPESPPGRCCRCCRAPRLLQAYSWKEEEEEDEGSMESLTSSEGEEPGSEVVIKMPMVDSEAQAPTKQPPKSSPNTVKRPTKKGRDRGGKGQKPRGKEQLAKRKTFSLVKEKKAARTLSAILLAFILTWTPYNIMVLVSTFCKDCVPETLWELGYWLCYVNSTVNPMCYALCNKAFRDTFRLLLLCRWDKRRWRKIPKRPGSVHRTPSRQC
# Sequence of Pyruvate kinase (Leishmania mexicana) (Q27686 2-499 E452W): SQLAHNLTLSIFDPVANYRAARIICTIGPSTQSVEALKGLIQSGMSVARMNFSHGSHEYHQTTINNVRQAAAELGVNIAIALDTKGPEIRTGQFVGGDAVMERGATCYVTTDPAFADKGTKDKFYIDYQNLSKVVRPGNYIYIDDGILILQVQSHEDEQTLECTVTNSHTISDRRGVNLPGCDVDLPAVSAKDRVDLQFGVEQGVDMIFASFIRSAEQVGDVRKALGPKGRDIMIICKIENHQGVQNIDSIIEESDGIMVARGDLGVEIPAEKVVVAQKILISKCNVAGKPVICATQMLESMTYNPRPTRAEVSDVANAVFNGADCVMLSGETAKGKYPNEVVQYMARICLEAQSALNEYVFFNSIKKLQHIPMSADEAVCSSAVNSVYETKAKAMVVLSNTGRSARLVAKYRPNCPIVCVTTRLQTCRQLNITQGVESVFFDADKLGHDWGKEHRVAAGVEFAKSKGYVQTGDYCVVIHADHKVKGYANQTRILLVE
# Sequence of DNA repair nuclease/redox regulator APEX1 (Homo sapiens) (P27695 whole entry, looked up): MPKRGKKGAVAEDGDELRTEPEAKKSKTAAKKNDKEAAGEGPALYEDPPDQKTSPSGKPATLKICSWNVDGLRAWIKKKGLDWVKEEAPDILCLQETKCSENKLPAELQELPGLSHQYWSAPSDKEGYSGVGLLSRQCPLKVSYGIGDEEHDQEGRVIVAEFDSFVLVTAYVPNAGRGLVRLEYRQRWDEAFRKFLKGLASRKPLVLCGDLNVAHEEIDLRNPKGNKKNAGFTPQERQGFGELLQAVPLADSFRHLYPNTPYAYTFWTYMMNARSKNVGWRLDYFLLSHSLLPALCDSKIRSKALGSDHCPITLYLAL
smiles,measurement,setting,value
O=Nc1c(-c2c(O)[nH]c3ccccc23)[nH]c2ccccc12,Potency,[1],200 nM (active) and 31.6 nM (active)
same,"activity, negative = inhibition",[2],-75% (active)
same,Potency,[3],> 46 µM
same,Potency,[4],3.16 µM (active)
same,outcome,[5],inactive
same,Potency,[6],7.94 µM (active)
same,Potency,[7],inactive
same,Potency,[8],31.6 µM (active)
same,Potency,[9],6.31 µM (active)
same,Potency,[10],inactive
same,outcome,[11],inactive
same,Potency,[12],12.6 µM (active)
same,Potency,[13],inactive
same,outcome,[14],inactive
same,outcome,[15],inactive
same,Potency,[16],inactive
same,Potency,[17],1.26 µM (active)
same,Potency,[18],0.708 µM (active)
same,Potency,[19],0.355 µM (active)

# Reference: PubChem BioAssay (NCATS)
